FBW7 act = activators of human E3 ligase FBW7 | Q969H0 | AlphaScreen FBW7–phospho-cyclin E peptide binding, activator screen | normalized activity (activation), % at 26.1 µM | actives 0.13% (n = 650,000); in the data active = normalized activity above about 1.9%;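 note: purified mutant Fbw7 with reduced substrate affinity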
TEAD-YAP inh = TEAD-YAP interaction inhibition; HEK-TIYL cells, TEAD-Gal4/YAP UAS-luciferase luminescence; inhibition, % at 9.12 µM; actives 1.4% (n = 640,000); in the data active = inhibition above about 32%;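 note: 0% = median of test compound wells and 100% = reference inhibitor wells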
GPR151 activ = activates the human receptor GPR151 | actives 1% (n = 650,000) | Q8TDV0 | PathHunter beta-arrestin GPR151 cells, luminescence | activation, % at 11.2 µM; in the data active = activation above about 4.9%;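 note: 0% = median of compound wells and 100% = cells with positive control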
MITF primary = inhibitors of human MITF; O75030; AlphaScreen MITF homodimerization, bead proximity signal; inhibition, % at 2.6 µM; actives 0.91% (n = 650,000); AID 1259374; in the data active = inhibition above about 50%;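 note: 0% = vehicle wells with protein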
Target sequence (O75030 whole entry, looked up): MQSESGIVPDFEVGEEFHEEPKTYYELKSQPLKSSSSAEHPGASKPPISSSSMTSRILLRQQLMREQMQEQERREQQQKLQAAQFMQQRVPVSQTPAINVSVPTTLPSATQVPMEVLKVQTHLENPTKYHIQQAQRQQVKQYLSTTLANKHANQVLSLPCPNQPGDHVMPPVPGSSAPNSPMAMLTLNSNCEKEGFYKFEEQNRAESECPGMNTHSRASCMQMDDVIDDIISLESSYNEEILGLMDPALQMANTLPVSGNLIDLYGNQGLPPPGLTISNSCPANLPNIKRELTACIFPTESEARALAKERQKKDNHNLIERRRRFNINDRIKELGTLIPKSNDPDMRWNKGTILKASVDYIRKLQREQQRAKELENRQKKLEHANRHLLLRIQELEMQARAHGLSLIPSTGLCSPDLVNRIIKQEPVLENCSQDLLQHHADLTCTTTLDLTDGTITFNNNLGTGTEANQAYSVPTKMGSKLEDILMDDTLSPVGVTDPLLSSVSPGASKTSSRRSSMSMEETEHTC
Active calls of the source: *. A selection: hits, their analogues and other compounds. The true share with any hit is near 3.5%.

SMILES | FBW7 act | TEAD-YAP inh | GPR151 activ | MITF primary
Cn1c(-c2ccccc2)cn2c3ccccc3nc12 | 1 | 30 | 0 | 5
c1cncc(Nc2nc(NCCN3CCOCC3)c3ncn(C4CCCCC4)c3n2)c1 | 0 | 42* | -1 | -2
CCN(CC)CCNC(=O)c1ccc(Nc2cc(Nc3ccccc3C(=O)NC)c(C(F)(F)F)cn2)c(OC)c1 | 0 | 64* | 0 | 9
Cc1cc(C(=O)N2CCC(C(=O)Nc3cccc(-c4ccco4)c3)CC2)nc(C)n1 | 0 | 11 | 0 | 12
O=C(N/N=C/c1ccco1)c1cccc(NC(=O)c2cccc(Br)c2)c1 | 0 | -13 | 1 | 12
C=CCOC(=O)c1[nH]c2c(c1C)C(=O)CC(c1ccc(OC)c(OC)c1)C2 (centres undefined) | 0 | 3 | 0 | 17
CCCCCCC(=O)Oc1ccc2cc(OC(=O)CCCCCC)ccc2c1 | 0 | -2 | 0 | 1
CCOC(=O)c1cnc2ccc(OCC)cc2c1Nc1ccc(N2CCOCC2)cc1 | 0 | 3 | 1 | 14
O=C1NC(=S)S/C1=C/c1ccc([N+](=O)[O-])o1 | -1 | 15 | 0 | 74*
Brc1ccc(Oc2ccc(Oc3ccc(Br)cc3)cc2)cc1 | 0 | 3 | 0 | -1
NC(=O)c1sc2nc3c(cc2c1N)CCCCC3 | 0 | 68* | -8 | 1
CCOC(=O)C1=C(CC)OC(N)=C(C#N)C1c1ccc(F)c(Br)c1 (centres undefined) | 0 | 10 | 0 | -8
Cn1c(=O)c2c(nc(-n3ccnc3)n2Cc2ccc(Cl)cc2Cl)n(C)c1=O | 1.9* | -17 | 1 | 4
Oc1c(C(Nc2cccc(Cl)c2)c2ccncc2)ccc2cccnc12 (centres undefined) | -2 | 31 | 0 | 103*
CN1CCN(C(=O)Cn2ncc3ccc(Cl)cc32)CC1 | 1 | -3 | 0 | 16
O=C(NCC1CCC2(CCN(C(=O)Cc3ccc(Cl)cc3)CC2)O1)C1CCCCC1 (centres undefined) | 0 | -3 | 2 | 7
OCC1CCCN1c1cc(Nc2ccccc2)ncn1 (centres undefined) | 0 | -23 | -1 | 12
O=C(CCSc1ccccc1)Nc1ccc(F)cc1 | 0 | -45 | 0 | 4
Cc1ccccc1Nc1nnc(SC(C)C(=O)N2CCC(C)CC2)s1 (centres undefined) | 0 | 10 | -1 | 27
CCOc1cc(S(=O)(=O)NCc2ccncc2)ccc1F | 1 | 54* | 0 | 2
N#Cc1ccccc1S(=O)(=O)NCC(=O)Nc1ccc2c(c1)OCO2 | 0 | 44* | 0 | 4
Cc1cnc(NC(=O)c2ccc(Cn3ccnc3)cc2)s1 | 0 | 61* | -1 | 0
CC12CNCC(C)(CN(Cc3cccc(Br)c3)C1)C2 | 0 | 3 | 1 | -2
Cc1nn(C)c(C)c1-c1cccc(C(=O)Nc2ccc(N3CCOCC3)cc2)n1 | 0 | 45* | 0 | -7
Cc1cc(NC(=O)c2ccc3c(c2)OCCO3)on1 | 0 | 38* | -4 | -5
SMILES | FBW7 act | TEAD-YAP inh | GPR151 activ | MITF primary
Cc1cc2oc(=O)cc(-c3oc4ccccc4c3NC(=O)c3ccco3)c2cc1C | 0 | 7 | 0 | 11
CC(=O)Nc1ccc(Nc2nc(-c3ccc(N4CCOCC4)nc3)nc3c2ncn3-c2ccsc2)cc1 | 0 | 43* | -2 | 4
Cc1c(C(=O)O)[nH]c2c1C(=O)CC(c1ccccc1Cl)C2 (centres undefined) | 0 | -2 | -2 | -6
O=C(CSc1nc(-c2ccccc2Cl)ns1)N1CCN(c2ccccc2)CC1 | 0 | -6 | -1 | 2
Cc1cc(C)c2nc3sc(C(=O)N4CCOCC4)c(N)c3cc2c1 | 0 | 36* | -1 | 16
O=C(Nc1ccc(N2CCOCC2)cc1)c1cccc(-n2ncc3c2CCNC3)c1 | 0 | 0 | 0 | 1
O=C1c2ccccc2-c2c(Nc3ccccc3)c(=O)[nH]c3cccc1c23 | 0 | 49* | 0 | 7
COc1ccc(CC(=O)Nc2ccc3c(c2)OCCO3)cc1OC | 0 | 1 | 0 | 11
Nc1nc(Nc2ccncn2)nc2c1ncn2-c1ccsc1 | 16* | 38* | 0 | 12
CCc1c(C)nc2ncnn2c1NCCc1ccc(OC)cc1 | 0 | 66* | 0 | -1
CCOc1c(Cl)cc(C(=O)OCC(=O)N2c3ccccc3NC(=O)C2(C)C)cc1OC | 0 | 32* | -1 | 14
COc1ccc2c(c1)C(c1cccs1)=NNC(c1ccncc1)=N2 | 0 | 7 | 0 | 10
COc1cccc(N2C(=O)NC(=O)/C(=C/c3cnc(SC)nc3)C2=O)c1 | 0 | 0 | 0 | -6
CCn1c(C)nc2cc(-c3nc4n(n3)Cc3ccccc3-4)ccc21 | 0 | 103* | -12 | -12

Bioassay records (PubChem BioAssay)
